PREPL inhibitor = PREPL enzyme inhibitors, primary screen, biochemical, fluorescence polarization. actives 0.68% (n = 320,000). recombinant PREPL, fluorescence polarization activity-based probe. AID 2751, 2010. Prolyl endopeptidase-like (Homo sapiens), Q4J6C6. inhibition, % at 5.96 µM; in the data active = inhibition above about 43%;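 also: 0% = enzyme with DMSO and 100% = wells lacking enzyme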
LYPLA2 counter = LYPLA2 inhibitors, primary screen, counter-screen for PME1 inhibitor project, biochemical, fluorescence polarization, FP-Rh probe ABPP; inhibition, % at 5.9 µM; AID 2177, 2009; recombinant LYPLA2; Acyl-protein thioesterase 2 (Homo sapiens), O95372; actives 0.38% (n = 320,000);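 active = inhibition above the screen-wide mean plus 3 SD, limit set per campaign, cut at about 26% in these data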;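 also: 0% = LYPLA2 with DMSO and 100% = wells lacking LYPLA2 enzyme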
Rin1-Abl PPI inh = inhibitors of Rin1-Abl protein binding, primary screen, biochemical, TR-FRET; inhibition, % at 7.35 µM; actives 0.4% (n = 360,000); AID 588664, 2011; in the data active = inhibition above about 5%, passing the limit was not always enough
p97 ATPase inh = inhibitors of human p97 ATPase, primary screen, biochemical. actives 0.42% (n = 220,000). inhibition, % at 8 µM. recombinant p97 ATPase, Kinase-Glo ATP luminescence, 3 h. Transitional endoplasmic reticulum ATPase (Homo sapiens), P55072; in the data active = inhibition above about 15%;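 also: 0% = DMSO vehicle and 100% = wells lacking enzyme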
Target sequence (P55072 whole entry, looked up): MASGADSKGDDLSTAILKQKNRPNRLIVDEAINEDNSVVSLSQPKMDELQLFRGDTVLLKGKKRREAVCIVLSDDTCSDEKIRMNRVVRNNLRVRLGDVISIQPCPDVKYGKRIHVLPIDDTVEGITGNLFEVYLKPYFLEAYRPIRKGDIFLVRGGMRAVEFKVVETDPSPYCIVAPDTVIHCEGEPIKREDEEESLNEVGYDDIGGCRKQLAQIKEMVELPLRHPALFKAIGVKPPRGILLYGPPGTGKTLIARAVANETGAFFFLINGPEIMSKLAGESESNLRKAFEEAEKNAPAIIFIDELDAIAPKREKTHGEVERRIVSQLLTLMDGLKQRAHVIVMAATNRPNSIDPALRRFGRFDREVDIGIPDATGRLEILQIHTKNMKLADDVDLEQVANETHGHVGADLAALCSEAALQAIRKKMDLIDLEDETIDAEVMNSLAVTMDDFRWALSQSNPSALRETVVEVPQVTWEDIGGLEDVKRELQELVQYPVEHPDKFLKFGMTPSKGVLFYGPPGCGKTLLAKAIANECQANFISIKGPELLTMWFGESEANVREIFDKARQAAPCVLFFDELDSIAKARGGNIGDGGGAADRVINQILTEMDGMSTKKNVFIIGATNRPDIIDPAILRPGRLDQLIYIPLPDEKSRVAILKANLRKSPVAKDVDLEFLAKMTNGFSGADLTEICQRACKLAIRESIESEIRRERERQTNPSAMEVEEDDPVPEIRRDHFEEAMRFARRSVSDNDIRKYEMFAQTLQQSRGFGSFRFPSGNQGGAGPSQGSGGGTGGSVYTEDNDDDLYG
LYPLA1 inh = LYPLA1 inhibitors, primary screen, counter-screen for PME1 inhibitor project, biochemical, fluorescence polarization, FP-Rh probe ABPP; Acyl-protein thioesterase 1 (Homo sapiens), O75608; recombinant LYPLA1; inhibition, % at 5.9 µM; actives 0.16% (n = 320,000); AID 2174, 2009;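 active = inhibition above the mean of all tested compounds plus 3 SD, set per campaign, cut at about 14% in these data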;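 also: inhibitors block serine hydrolase probe labeling of LYPLA1 so polarization falls; 0% = enzyme with DMSO and 100% = wells lacking LYPLA1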
Hck Nef HTS = inhibitors of Nef-activated human Hck kinase, primary screen, biochemical, Z-Lyte FRET, 384-well, Hck-YEEI; Recombinant Hck-YEEI plus Nef, Z-Lyte FRET kinase assay; inhibition, % at 20 µM; actives 0.68% (n = 220,000); AID 463187, 2010;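 active = Hck-Nef kinase inhibition above about 50%, limit read from the data; inactive = inhibition below that limit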;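 also: 0% = DMSO with Hck plus Nef and 100% = Hck alone without Nef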
Rin1-Abl confirm = Rin1-Abl binding inhibitor retest, confirmation, biochemical, TR-FRET. shares compounds with Rin1-Abl PPI inh. purified proteins. inhibition, % at 7.35 µM. actives 49% (n = 1,300). AID 602124, 2011
GFP quench-1 = GFP fluorescence inhibitors and quenchers, artefact control for Rin1-Abl interaction inhibitor project, biochemical; shares compounds with Rin1-Abl PPI inh; inhibitors/quenchers counterscreen; inhibition, % at 6.75 µM; actives 8.5% (n = 1,300);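 also: ABL1-eGFP fusion protein alone without its partner RIN1-SBP; 0% = protein with vehicle and 100% = wells lacking protein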
GFP quench DR = GFP fluorescence inhibitors and quenchers, dose response, artefact control for Rin1-Abl interaction inhibitor project, biochemical; shares compounds with Rin1-Abl PPI inh; IC50, µM; GFP fluorescence interference/quenching counterscreen; AID 602182, 2012; 230 tested, under 10 active; call rule not given here;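 also: ABL1-eGFP fusion protein alone without its RIN1 binding partner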
GFP quench-2 = GFP fluorescence inhibitors and quenchers, late-stage follow-up, artefact control for Rin1-Abl interaction inhibitor project, biochemical, dose response; shares compounds with Rin1-Abl PPI inh; GFP fluorescence quenching counterscreen; IC50, µM; 25 tested, under 10 active; call rule not given here
The depositor's hits bear a star; nt = no result given. In the library only some 1.7% were active in any assay of this set; here they are far more common. Rule as the data show it, unless noted: active = inhibition above about 6.5%; inactive = the rest.

SMILES | PREPL inhibitor | LYPLA2 counter | Rin1-Abl PPI inh | p97 ATPase inh | LYPLA1 inh | Hck Nef HTS | Rin1-Abl confirm | GFP quench-1 | others
N=c1c(C(=O)NC2CCCC2)cc2c(=O)n3ccccc3nc2n1CC1CCCO1 (stereo not given) | 8 | 0 | -1 | nt | 2 | nt | nt | nt
COc1cc(S(=O)(=O)Nc2ccccc2)ccc1NC=O | 13 | 2 | 5.4* | 0 | 0 | 4 | -2 | 1
Cc1ccccc1C(=O)N1CCN(c2ccc(NC(=S)NC(=O)c3ccco3)cc2)CC1 | 14 | 8 | 4 | nt | -3 | nt | nt | nt
COc1cccc(NS(=O)(=O)c2ccc3c(c2)C2C=CCC2C(c2ccc(C(=O)O)cc2)N3)c1 (stereo not given) | 37 | -8 | 12* | 15* | -9 | 44 | 3 | 7.1*
O=C(COC(=O)c1ccc([N+](=O)[O-])s1)c1ccc[nH]1 | 19 | nt | -3 | nt | nt | nt | nt | nt
COc1ccc(CNC(=O)C(C)OC(=O)CN2C(=O)COc3ccccc32)cc1 (stereo not given) | -2 | 1 | -20 | nt | -1 | nt | nt | nt
CCC(C)c1ccc(S(=O)(=O)N2CC(=O)Nc3ccccc32)cc1 (stereo not given) | 0 | 3 | 5.8* | 2 | -7 | 3 | -1 | 1
COc1cc(/C=C2\SC(=O)N(Cc3ccc(F)cc3)C2=O)cc([N+](=O)[O-])c1O | nt | nt | 0 | 2 | nt | 26 | nt | nt
Cc1cc(=O)oc2cc(OCC3CC(c4ccccc4)=NO3)ccc12 (stereo not given) | -17 | 9 | 11* | -6 | 2 | 1 | -5 | -2
CCC[C@@H](CN1CCC[C@H]1CN1C(N)=NC[C@H]1CC(C)C)N1C[C@@H](Cc2ccccc2)N(CCc2ccc(Cl)c(Cl)c2)C1=N | 42 | nt | -3 | nt | nt | nt | nt | nt
CN(C(=O)c1ccc(NC(=O)Cc2ccc(NC(=O)C3CCN(C(=O)C4CCCCC4)CC3)cc2)cc1)C1CC1 | 6 | 8 | 68* | nt | 3 | nt | 66* | -1
CCCn1c(NC(=O)c2ccccc2)nc2ccccc21 | 6 | -3 | 0 | -2 | -7 | 0 | nt | nt
CCOc1ccc(OCCC(=O)OCC(=O)N2CCN(S(=O)(=O)c3ccc(C)cc3C)CC2)cc1 | nt | nt | 3 | nt | nt | nt | nt | nt
CC(=O)c1c(O)cc(=O)oc1-c1ccc(C)cc1 | 6 | -3 | -1 | nt | 0 | nt | nt | nt
Cc1sc2ncn(CC(=O)NCC(=O)N3CCN(c4ccccc4F)CC3)c(=O)c2c1C | 1 | -1 | 26* | nt | 0 | nt | 0 | -6
O=C(CN1C(=O)CCSc2ccc(S(=O)(=O)N3CCOCC3)cc21)Nc1cccc(F)c1 | -5 | 3 | 16* | nt | 0 | nt | 15* | 2
COc1ccc2oc(C(=O)NCC(c3ccco3)N(C)C)c(C)c2c1 (stereo not given) | 9 | 8 | 40* | nt | 1 | nt | 45* | 2 | GFP quench DR=>68;GFP quench-2=>68
O=c1c(O)c(-c2ccc(O)c(O)c2)oc2cc(O)ccc12 | nt | nt | 23* | nt | nt | nt | 22* | 2 | GFP quench DR=>68
CC[C@]12c3[nH]c4ccc(Cl)cc4c3CCN1C(=O)[C@@H](CC(=O)NC(C)(C)C)C[C@@H]2C(=O)N1CCN(C(=O)c2ccco2)CC1 | nt | nt | 3 | nt | nt | nt | nt | nt
CC(=O)Nc1ccc(C(=O)OCC(=O)c2ccc(S(=O)(=O)N3CCCCC3)cc2)cc1 | -11 | -19 | -1 | nt | -24 | nt | nt | nt
COC(=O)c1cccc(NC(=O)c2ccc[n+]([O-])c2)c1 | 12 | -1 | 17* | nt | 0 | nt | 23* | 1 | GFP quench DR=>67
CSc1ccc(CCNC(=O)Cn2ncc3c([nH]c4ccccc43)c2=O)cc1 | 9 | -9 | 0 | nt | -7 | nt | nt | nt
CC(C)CC(=O)Nc1c(C(=O)N2CCN(Cc3ccccc3)CC2)oc2ccccc12 | -4 | 6 | 1 | nt | -1 | nt | nt | nt
COc1ccc(C(CNC(=O)COc2cc(C)ccc2Cl)N2CCCCC2)cc1 (stereo not given) | 10 | 4 | 14* | nt | -1 | nt | -1 | -4
CCC(=O)NC(c1ccc(C)cc1)c1ccc2cccnc2c1O (stereo not given) | -6 | -1 | 11* | nt | -6 | nt | 6.8* | 2
SMILES | PREPL inhibitor | LYPLA2 counter | Rin1-Abl PPI inh | p97 ATPase inh | LYPLA1 inh | Hck Nef HTS | Rin1-Abl confirm | GFP quench-1 | others
COc1ccc(NC(=O)C2CCCN(c3ncnc4onc(-c5ccc(F)cc5)c34)C2)cc1 (stereo not given) | -1 | 11 | 9.2* | nt | 0 | nt | -2 | 0
CCOc1ccc(N=Nc2c(=O)[nH]n3c(=O)c4c([nH]c23)CCCC4)cc1 | 25 | 2 | -3 | 3 | -1 | 5 | nt | nt
Cc1cc(C)c(S(=O)(=O)N2CCCC(C(=O)N3CCOCC3)C2)c(C)c1 (stereo not given) | -2 | -2 | 11* | nt | -1 | nt | 8.9* | -1
CCC(C)N1C(=O)CCC1C(=O)N1CCN(c2ccccc2F)CC1 (stereo not given) | 12 | -2 | 5.3* | -5 | -4 | 1 | -1 | 0
O=C(CNS(=O)(=O)c1cccs1)NCCc1ccc(Cl)cc1 | -9 | 9 | 0 | nt | 1 | nt | nt | nt
Cc1c(NC(=O)CSc2nc3ccccc3c(=O)n2C(C)C)c(=O)n(-c2ccccc2)n1C | -2 | 4 | 2 | nt | 3 | nt | nt | nt
Cc1onc(-c2ccccc2Cl)c1C(=O)Nc1cccc(S(=O)(=O)NC2=NCCC2)c1 | -9 | 3 | -1 | nt | 2 | nt | nt | nt
COC/C=C/C1=CC2=CC(=O)C(C)(OC(=O)c3cnc4ccccc4n3)C(=O)C2=CN1C1CCCCC1 (stereo not given) | 9 | -3 | nt | nt | -5 | nt | nt | nt
Cc1ccc(C(=O)NC(C)c2ccc(-n3ccnc3)cc2)cc1S(=O)(=O)N1CCOCC1 (stereo not given) | -6 | 0 | 11* | nt | 0 | nt | 16* | 0
Cc1ccc(C(=O)C2CCN(S(=O)(=O)c3ccc(C(=O)O)cc3)CC2)cc1 | 0 | 4 | 2 | nt | -1 | nt | nt | nt
Oc1ccc(/C=N/Nc2nccnc2Cl)cc1 | -4 | 2 | -2 | -37 | -1 | -2 | nt | nt
COc1ccc(S(=O)(=O)N(C)c2ccc(C(=O)N3CCN(C)CC3)cc2)cc1 | 4 | 0 | 4 | nt | -2 | nt | nt | nt
Cc1cccc(C(=O)OCC(=O)Nc2ccccc2C(=O)NC2CC2)c1 | 5 | 4 | 6 | nt | -4 | nt | nt | nt
COc1cc(C(=O)OCC(=O)Nc2ccc(S(=O)(=O)N3CCCC3)cc2)cc(OC)c1OC | 10 | nt | 18* | nt | nt | nt | 30* | 0 | GFP quench DR=>68

Assay outcomes (PubChem)
